Source: PubChem BioAssay
HIF-2a block – HIF-2a inhibition | 786-0 RCC cells HIF-2a reporter, luciferase luminescence, overnight | inhibition, % at 18.8 µM | 360,000 tested, 0.72% active | AID 624352;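 active = inhibition of the luminescence signal of 40% or more relative to plate controls, in a single-dose primary screen at 18.75 µM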
Peg3 promoter – reduces Peg3 promoter-driven luciferase expression in HeLa; 360,000 tested, 1.7% active; AID 588405; inhibition, % at 20 µM; HeLa PEG-Prom luciferase reporter, luminescence, overnight;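 active = inhibition of at least 50% at 20 µM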
CF NFkB inh – blocks PAF-induced NF-kB reporter in cystic fibrosis cells | KKLEB NF-kB-GFP reporter, GFP fluorescence overnight | inhibition, % at 5 µM | 360,000 tested, 0.86% active;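 active = at least 50% inhibition at 5 µM, scaled per plate between neutral and stimulator controls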;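 note: PAF is a Pseudomonas aeruginosa culture filtrate used as stimulus; plate controls were PAF-stimulated DMSO wells for no effect and unstimulated DMSO wells for full effect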
TWEAK Fn14 block – inhibitors of TWEAK-Fn14 interaction signaling. TWEAK-stimulated Fn14 reporter cells, luciferase luminescence, 8 h. inhibition, % at 10 µM. 360,000 tested, 2% active; in the data active = inhibition above about 50%
KKLEB cytotox – CF airway cell cytotoxicity counter-screen. KKLEB CF airway cells viability, ATPlite luminescence, overnight; hits give low values; cells stimulated with P. aeruginosa culture filtrate. 360,000 tested, 0.36% active. activity change (cytotoxicity), % at 5 µM;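 active = corrected activity change at or below -50% at 5 µM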
TROY NFkB inh – blocks TROY-dependent signaling in reporter cells; 360,000 tested, 0.98% active; inhibition, % at 10 µM; AID 1347056; Q293 LMP1-TROYcd NF-kB luciferase reporter, 4 h;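 active = compounds whose plate-normalised and pattern-corrected inhibition of the luciferase reporter signal at the single screening dose is 50% or more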
The depositor's hits bear a star; nt = not tested or not shown; ! = a repeat was not active. Rows were chosen to be rich in hits. Some 4% of all compounds tested hit in one or more screens of this group.

SMILES | HIF-2a block | Peg3 promoter | CF NFkB inh | TWEAK Fn14 block | KKLEB cytotox | TROY NFkB inh
COc1ccc(N2CCN(C3CCCN(C(=O)CN4CCOC4=O)C3)CC2)cc1 (centres undefined) | 2.4 | 18.4 | 5.4 | 12.7 | 11.9 | -1.5
COc1ccc(-c2nnc(NC(=O)c3ccc(S(=O)(=O)N4CCCc5ccccc54)cc3)o2)cc1 | 19.4 | 53.5* | 5.0 | -7.6 | -3.4 | 2.9
CNc1cnc(-c2cccc(C(=O)N3CCOCC3)c2)cn1 | -12.3 | -3.6 | 13.9 | -18.4 | -4.0 | 18.6
CC1=C(C(=O)Nc2ccccc2)C(c2ccncc2)C(C#N)=C(SCC(=O)NC2CC2)N1 (centres undefined) | 5.9 | 6.2 | -8.9 | 94.4* | 6.7 | nt
O=C(CSc1nc2ccccc2[nH]1)Nc1nc(-c2cccc(Br)c2)cs1 | 22.0 | 0.5 | 7.6 | -15.2 | -12.6 | 0.2
COc1ccc(/C=N/N=C/c2ccc(OC)c(OC)c2)cc1OC | 0.7 | 9.5 | -6.8 | -12.9 | 2.3 | -6.5
COc1cc(OC)c2c(-c3ccccc3)cc(=O)oc2c1C(CCN1CCCCC1)c1ccc(N(C)C)cc1 (centres undefined) | 11.8 | 64.6* | 36.8 | 13.6 | -5.6 | 7.8
CCCc1nc2sc3c(c2c(=O)n1NC(=O)c1ccco1)CC(C)(C)OC3 | 3.0 | -6.5 | -3.6 | -7.3 | 3.4 | -36.7
Cc1cccc(-n2ncc3c2CCCC3NC(=O)CCN2CCCCO2)c1C (centres undefined) | 6.4 | 4.1 | 15.8 | 8.4 | -15.9 | -7.5
CCOC(=O)c1sc(NC(=O)CSc2n[nH]c(-c3ccccc3)n2)c(C#N)c1C | -29.6 | 14.4 | 35.1 | -8.3 | -15.2 | 65.4*
Cc1ccc(C(=O)N2CCN(c3nc4ccccc4n3C)CC2)cc1 | -4.9 | -2.5 | 6.1 | 18.0 | 8.0 | -1.4
CCOC(=O)c1cnc(SC)nc1Oc1cccc(NS(=O)(=O)c2ccccc2)c1 | 12.9 | 38.8 | 14.0 | 54.6* | 4.2 | -10.2
CCc1ccc(N(CC(=O)NC(C)C)C(=O)CCC(=O)Nc2ccccn2)cc1 | 23.4 | 7.0 | 18.2 | -15.7 | 5.2 | -7.8
CCOc1cc(C2c3c(n[nH]c3C)C(=O)N2c2ccc(Br)cc2)ccc1O (centres undefined) | -21.1 | -25.0 | -0.1 | 39.8 | -6.6 | 50.2*
Cc1ccc(NC(=O)C2CCCC2)cc1Cl | -38.4 | -8.0 | 12.5 | 2.9 | 5.9 | -13.9
Cc1cccn2cc(-c3ccc(Cl)cc3)nc12 | -146.9 | -83.2 | -35.4 | 53.0* | 1.2 | 9.1
CC1CC2C3CCC4=CC(=O)C=CC4(C)C3(F)C(O)CC2(C)C1(O)C(=O)CO (centres undefined) | 25.2 | 5.2 | 77.4* | 1.6 | 49.2 | 28.4
Nc1ccc(/C=C/C(=O)c2ccco2)cc1 | -83.0 | -256.2 | -18.2 | -7.4 | 9.3 | -31.1
Clc1ccc(Cc2noc(CN3CCN(c4ccccc4)CC3)n2)c(Cl)c1 | 12.4 | 54.5* | -19.2 | -3.3 | -2.0 | -1.9
CCOC(=O)c1ccc(Nc2nc(C(=O)OCC)nc3ccccc23)cc1 | -20.1 | 31.6 | 2.3 | 22.9 | -2.1 | 6.7
O=C1/C(=N\S(=O)(=O)c2cccs2)C([n+]2cccc(Cc3ccccc3)c2)=C([O-])c2ccccc21 | 1.9 | 34.4 | 56.4* | 32.1 | -3.4 | 28.4
COC(=O)c1sccc1N/N=C/c1ccc(OC)c(OC)c1OC | -266.3 | -265.8 | 4.4 | -54.1 | -3.2 | -57.5
CCN(CC)S(=O)(=O)c1ccc(Cl)c(NC(=O)COC(=O)c2cc(-c3ccccc3Cl)nc3ccccc23)c1 | 13.7 | -4.4 | 0.2 | 109.8* | 1.6 | 94.8*
Cc1cc(-c2ccc(F)cc2)n2ncc(-c3ccccc3)c2n1 | -50.4 | -144.4 | -14.6 | 86.5* | -23.0 | 78.7*
Cn1c(NN)nc2c1c(=O)n(Cc1ccccc1)c(=O)n2C | 19.8 | 19.7 | 4.2 | 16.0 | -7.3 | 2.4
SMILES | HIF-2a block | Peg3 promoter | CF NFkB inh | TWEAK Fn14 block | KKLEB cytotox | TROY NFkB inh
CCc1cc2c(=O)oc(-c3ccc(Br)cc3)nc2s1 | -43.7 | -75.1 | 0.6 | 16.9 | 22.9 | -26.9
CC(C)(C)OC(=O)NN1CC(=O)N2[C@@H](Cc3c([nH]c4ccccc34)C2(C)C)C1=O | 3.0 | 21.0 | 19.2 | 20.1 | 14.2 | -3.2
CCN(c1ccccc1)S(=O)(=O)c1cccc(C(=O)OCC(=O)c2c(N)n(C)c(=O)n(C)c2=O)c1 | 7.8 | 32.0 | 22.4 | 0.8 | -2.7 | 10.6
CC(=O)c1cccc(NC(=O)/C=C/c2ccc([N+](=O)[O-])s2)c1 | -95.6 | 98.5* | -20.0 | 84.3* | -12.0 | 31.5
COc1ccccc1CNc1nc(Nc2ccc(C)cc2C)c2sccc2n1 | -9.3 | 16.4 | -37.0 | 40.9 | 6.6 | 29.1
Nc1nc(OCC2CCCCC2)c2[nH]cnc2n1 | -34.3 | -7.5 | 40.1 | -13.1 | 14.8 | 10.7
Cc1ccc2[nH]c(C)c(/C=N/Nc3nc4ccccc4s3)c2c1 | -68.7 | -9.4 | -10.5 | 60.2* | -11.6 | 38.7
COC(=O)[C@]1(Cc2ccccc2)N[C@H](CN(C)C(=O)Nc2ccc(Cl)cc2)[C@@H]2C(=O)N(Cc3ccccc3)C(=O)[C@@H]21 | -153.3 | -67.4 | 8.5 | -4.6 | -2.1 | -48.8
COc1cc2cc3c(N)c(C(=O)Nc4sc(C)c(C)c4C#N)sc3nc2cc1OC | -5.5 | 25.2 | 89.4* | -8.4 | -99.5* | 19.2
CC(=O)N1c2ccc(S(=O)(=O)NCC3CCC(C(=O)Nc4ncccc4C)CC3)cc2CC1C (centres undefined) | 9.0 | 31.8 | 12.5 | 6.4 | -18.3 | -14.3
O=C1CCCC2=C1C1(CCCCC1)N=C(Nc1nc3ccccc3o1)N2 | -21.8 | 13.7 | -52.0 | 74.6* | -15.5 | 1.9
O=C(NNC(=O)c1cc(-c2cccnc2)nc2ccccc12)Nc1ccc(Cl)cc1 | -186.4 | -78.8 | -14.7 | 12.6 | 1.6 | 52.1*
Cc1ccc(CNC(=O)c2ccc([N+](=O)[O-])o2)cc1 | 9.3 | 1.9 | -9.4 | 24.1 | 14.1 | 7.0
COc1ccccc1-c1nnc(NC(=O)c2ccc3c(c2)OCO3)s1 | -41.8 | 29.7 | 59.2* | 2.7 | -56.3* | -26.6
N#Cc1c(-c2ccccc2)nc(SCc2ccc(Cl)cc2)[nH]c1=O | 16.9 | 4.8 | 1.9 | -14.1 | 7.4 | 51.3*
CC(=O)Nc1nc(C)c(-c2csc(Nc3ccccn3)n2)s1 | -210.4 | -179.7 | 56.1*! | 3.9 | -20.9 | -11.6
O=C1c2cccc3cccc(c23)C(=O)N1c1ccccn1 | 8.9 | -13.3 | -12.1 | 3.4 | 2.0 | -16.7
Cc1cc(C)c2c(=O)n3c(nc2c1)C(Cc1ccc(O)cc1)NC(=O)c1cc2ccccc2cc1-3 (centres undefined) | -9.6 | 67.4* | 4.7 | -12.2 | -1.6 | 20.9
Cc1ccc(O)c(C(=O)/C=C/c2ccc3c(c2)OCCCO3)c1 | -161.2 | -85.4 | 30.8 | 56.0* | -25.9 | -26.4
CC(C)CC1C(=O)N(Cc2cn(CCC3OCCCO3)nn2)CCS(=O)(=O)N1Cc1ccc(-c2ccc(Cl)c(Cl)c2)cc1 (centres undefined) | -32.5 | 55.5* | 35.2 | 38.5 | -18.5 | 35.1
COc1ccc(Cl)cc1NC(=O)CN1CCC(n2nnc3cc(C)ccc32)CC1 | 1.6 | 85.9* | 21.0 | 19.2 | -17.8 | 0.8
O=C(CCc1nc(-c2ccccc2)no1)NCc1ccccc1CN1CCOCC1 | 6.2 | -2.0 | 16.0 | -9.9 | 0.3 | 4.9
